The panel holds about 83,000 compounds, 20% with a hit somewhere; the sample as a whole holds those more often.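 The endpoint reported here, percent growth, reads 100 for growth as untreated, 0 for no net growth and -100 for all cells dead.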 Values without a mark were called inactive. The source made the active and inactive calls. The calls were made as follows: active = growth percent below 10; inactive = the rest.
Tested on: MDA-MB-468 breast
Test: NCI-60 one-dose screen, 48 h (100 = growth as untreated, 0 = no growth, -100 = all killed)
Settings: 10 µM unless noted

Row | SMILES | growth
1 | O=C(CN1CCN(c2cc3c(cc2F)c(=O)c(C(=O)O)cn3C2CC2)CC1)Nc1cc(=O)[nH]c(=O)[nH]1 | 89.7%
2 | C#C[C@]1(O)CC[C@H]2[C@@H]3CC=C4c5sc(-c6ccc(F)cn6)nc5CC[C@]4(C)[C@H]3CC[C@@]21C | 43.4%
3 | CCN1CCN(c2cc(C)nc(N(CCCNc3ccnc4cc(Cl)ccc34)Cc3cccs3)n2)CC1 | -26.4% (active)
4 | COc1cc(F)c(/C=C/c2cc(/C=C/c3cc(OC)c(OC)cc3F)n(-c3cc(F)cc(F)c3)n2)cc1OC | -37.6% (active)
5 | COc1ccccc1/C=C/C(=O)c1ccccc1 | 21.4%
6 | Nc1cccc(NC(=O)C(=O)Nc2cccc(N)c2)c1 | 117%
7 | COc1ccc(/C=N/Nc2nc(N/N=C/c3ccc(OC)cc3O)nc(N3CCOCC3)n2)c(O)c1 | 63.1%
8 | COc1cc(C)c(Cl)cc1C1=NN(c2ccc(S(N)(=O)=O)cc2)C(/C=C/c2ccccc2)C1 (stereo not drawn) | 41.2%
9 | Oc1cccc(Nc2nccc(-c3ccc4ccccc4c3)n2)c1 | 15.6%
10 | Nc1ncnc2c1ncn2C1(CO)OCC(O)C(O)C1O (stereo not drawn) | 108%
11 | C=CCSc1nnc(-c2ccc(C(C)(C)C)cc2)n1-c1cccc(C(F)(F)F)c1 | 21.5%
12 | COC(=O)CC[C@@H](C)[C@H]1CC[C@H]2C3CC[C@@H]4C[C@@H]5CC[C@]4(C)[C@@]3(O5)[C@H](Br)[C@@H](Br)[C@]12C (stereo partly drawn) | 99.5%
13 | COc1ccc2sc(NC(=O)CCCCCCNC(=O)C(O)(O)C(F)(F)F)nc2c1 | -11.7% (active)

From PubChem BioAssay (NCI)
